ELG1 DNA repair – qHTS screen for small molecules that inhibit ELG1-dependent DNA repair in human embryonic kidney (HEK293T) cells expressing luciferase-tagged ELG1; HEK293T ELG1-luciferase reporter, luminescence, 16 h; DNA damage induced by 5-fluorouridine; Potency, µM (doses to about 46.1 µM), inactives show at the highest dose activity change, negative = inhibition, usual class: inhibitors; hit rate 2.3% among 330,000; also: % is scaled to controls: 0 for no effect and ±100 for the full control effect; nearly all actives have a fitted effect of over 55% in size
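Reporter activity after DNA damage by 5-fluorouridine is monitored. Compound-treated cells incubate 16 hr at 37 °C, then ONE-Glo is added for 30 min before luminescence reading.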
FLuc modulator – qHTS profiling assay for firefly luciferase inhibitor/activator using purifed enzyme and Km concentrations of substrates (counterscreen for miR-21 project); Luciferin 4-monooxygenase (Photinus pyralis), P08659; purified FLuc, Km substrates, luminescence inhibition; Potency, µM (titrated, usually from 57.5 µM), inactives show top-dose activity change, negative = inhibition, actives largely listed as inhibitors; hit rate 6.9% among 360,000;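 also: plate controls were vehicle for no effect and reference inhibitor for full effect; nearly all actives have a fitted effect of over 55% in size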
Target sequence (P08659 whole entry, looked up): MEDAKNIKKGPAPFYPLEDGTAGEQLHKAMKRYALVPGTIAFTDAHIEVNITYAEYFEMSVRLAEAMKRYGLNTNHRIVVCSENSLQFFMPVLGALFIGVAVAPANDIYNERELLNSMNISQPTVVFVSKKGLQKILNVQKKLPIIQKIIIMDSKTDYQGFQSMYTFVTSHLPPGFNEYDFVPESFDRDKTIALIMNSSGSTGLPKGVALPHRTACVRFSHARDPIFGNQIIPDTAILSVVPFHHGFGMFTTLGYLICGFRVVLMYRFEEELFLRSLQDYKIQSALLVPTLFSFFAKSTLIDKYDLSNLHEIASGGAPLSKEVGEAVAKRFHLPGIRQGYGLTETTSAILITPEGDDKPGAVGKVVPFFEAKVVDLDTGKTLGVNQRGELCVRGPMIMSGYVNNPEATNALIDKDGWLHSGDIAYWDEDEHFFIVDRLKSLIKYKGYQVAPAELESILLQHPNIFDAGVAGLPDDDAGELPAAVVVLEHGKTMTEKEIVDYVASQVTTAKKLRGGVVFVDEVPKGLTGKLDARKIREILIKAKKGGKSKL
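Purified P. pyralis luciferase, 10 nM final, with Km-level 10 uM D-luciferin and 10 uM ATP in 50 mM Tris acetate pH 7.5, 10 mM Mg acetate, 0.01% Tween-20, 0.05% BSA; 6-point qHTS titration about 60 µM downward; luminescence read.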
NPC1 prom act – qHTS Assay for NPC1 Promoter Activators. Potency, µM (highest dose often 9.22 µM), for the others: top-dose activation, usual class: activators. AID 485313, 2010. hit rate 2.4% among 320,000. Huh7 NPC1 promoter luciferase reporter, 24 h; also: % of control where 0% means no effect; nearly all actives have a fitted effect of over 60% in size
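Luminescence from an NPC1 promoter-driven luciferase reporter in stably transfected Huh7 cells was measured after 24 h compound treatment at 37 °C, followed by 10 min ambient incubation with luciferase detection reagent.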
Rab9 prom act – qHTS Assay for Rab9 Promoter Activators; Huh7 Rab9 promoter-luciferase reporter, luminescence, 24 h; hit rate 2.8% among 320,000; Potency, µM (titrated, usually from 9.22 µM), for inactives: at the highest dose activation, negative = inhibition, usual class: activators; AID 485297, 2010; also: % of control where 0% means no effect; nearly all actives have a fitted effect of over 60% in size
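Measured in stably transfected Huh7 cells bearing a Rab9 promoter–luciferase construct: 24 h compound treatment at 37 °C, followed by luminescence detection.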
ELG1 genotox – qHTS screen for small molecules that induce genotoxicity in human embryonic kidney (HEK293T) cells expressing luciferase-tagged ELG1; AID 504466, 2011; hit rate 1.3% among 330,000; HEK293T ELG1-luciferase reporter, luminescence, 16 h; Potency, µM (top dose mostly 46 µM), without a hit: at the top dose activity change, positive = activation, actives largely listed as activators; also: % of control where 0% means no effect; nearly all actives have a fitted effect of over 60% in size
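DMSO vehicle served as control against compound-treated ELG1-luciferase HEK293T cells; exposure lasted 16 hr at 37 °C and 5% CO2, followed by ONE-Glo luminescence detection after 30 min.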
SMN2 splice up – qHTS Assay for Enhancers of SMN2 Splice Variant Expression; Potency, µM (doses to about 46.1 µM), for inactives: at the highest dose activity change, positive = activation, actives largely listed as activators; HEK293 SMN2-luciferase splicing reporter, luminescence, 30-36 h; hit rate 2.8% among 210,000; also: % of control where 0% means no effect; nearly all actives have a fitted effect of over 55% in size
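HEK293 cells carry an SMN2 […]–luciferase reporter in which exon 7 inclusion puts luciferase in frame. Cells were plated 10-12 h before compound addition, then incubated 30-36 h at 37C. ONE-Glo luminescence was read; sodium butyrate at 4.5 mM final served as control.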
* marks the source's active call; other numbers are inactive results; u = inconclusive; x = no result given; [ ] = remark or other dose. Hits are enriched below; roughly 9.4% of the tested compounds scored in any of these assays. Calls follow the shape of the dose curve; as a rule, active = well fitted curve in the direction sought with a large enough effect; inconclusive = small, poorly fitted or top-dose-only effect, or another doubt; inactive = no such curve, though single readings can be large; an effect the other way counts as inactive or inconclusive. Potency is read from the fitted curve at half-maximal effect.

SMILES	ELG1 DNA repair	FLuc modulator	NPC1 prom act	Rab9 prom act	ELG1 genotox	SMN2 splice up
Cc1cc(NC(=O)c2ccc3nc(C)sc3c2)no1	u	u	0.891µM*	1.78µM*	9.2µM*	3.98µM*
Cc1cc(C(=O)Nc2cccc(C(=O)O)c2)oc1C	u	0.536µM*	u	u	u	1.58µM*
O=C(Nc1ccccc1)C1=C[C@@H](C2CCCCC2)C[C@@H](OCCCCO)O1	u	12µM*	26.8%	u	u	x
C=Cc1ccc(CN2C(=O)N(c3ccc(CC)cc3)S(=O)(=O)c3ccccc32)cc1	x	-6.1%	x	x	x	x
COC(=O)c1ccc(COc2ccccc2/C=C/C(=O)c2ccc(OCC(=O)O)cc2)cc1	-11.7%	5.36µM*	-0.2%	3.4%	-5.0%	x
O=C(Nc1ccc2c(c1)N(C1CCCC1)C(=O)c1ccccc1S2)c1ccccc1	x	2.3%	x	x	x	x
CC(=O)c1cccc(OCc2cc(C(=O)N(C)Cc3cnccn3)no2)c1	u	u	u	2.51µM*	u	x
Cc1cccc(N(O)C(=O)Nc2cccc(Cl)c2)c1	u	16.9µM*	23.5%	28.2%	u	x
CC(C)CCNC(=O)c1cn(C)c2ccc(S(=O)(=O)N3CCOCC3)cc2c1=O	x	-5.5%	x	x	x	-1.4%
CCOc1cccc(C(=O)Nc2cc(-c3ccc(C)cc3)no2)c1	x	-2.0%	x	x	x	28.8%
CCCOc1ccc(C2C(=O)N(C3CCCCCC3)CC(=O)N2CCC)cc1OC (centres undefined)	x	2.6%	x	x	x	x
CC(=O)C(=Cc1cc(C)n(-c2ccccc2)c1C)C(C)=O	1.3%	19µM*	-9.0%	1.9%	-1.2%	16.8%
C[C@@H]1CN([C@@H](C)CO)C(=O)Cc2cc(NC(=O)Nc3ccc(C(F)(F)F)cc3)ccc2O[C@@H]1CN(C)S(=O)(=O)c1ccc(Cl)cc1	20.6µM*	x	x	x	-5.9%	x
Cc1ccc(C(=O)CNc2cccc(Cl)c2)cc1	u	2.69µM*	10.3%	u	u	3.2%
COc1ccc2c(c1)c1c(c(=O)n(-c3cc(Cl)ccc3C)c(=O)n1CC(=O)N1CCCC1)n2C	x	-2.6%	x	x	x	x
c1cn2c(NC3CCCC3)c(-c3ccc(N4CCOCC4)cc3)nc2cn1	u	2.13µM*	u	u	u	12.7%
COc1ccc(OC)c(N)c1	-11.9%	1.2%	-3.0%	17.5%	-1.4%	-7.0%
COC(=O)c1ccc(OCC2c3cc(OC)c(OC)cc3CCN2C(=O)Cc2ccc(OC)cc2)cc1 (centres undefined)	x	2.5%	x	x	x	x
CN(Cc1ccco1)c1ncnc2ccc(-c3cccc(Cl)c3)cc12	x	2.0%	-3.4%	-1.4%	x	x
O=C(O)CN1C(=O)/C(=C\c2cc(Br)ccc2OCc2ccc(Cl)cc2)SC1=S	0.0%	-7.3%	-0.9%	0.7%	0.8%	x
Cc1cc(C)c(S(=O)(=O)Nc2cc(-c3cn4ccccc4n3)ccc2C)cc1C	x	u	x	x	x	5.7%
NC(=O)c1ccc2c(=O)n3c(-c4cc(Cl)c(N)c(Cl)c4)csc3nc2c1	10.3µM*	-0.4%	-21.0%	-13.8%	-5.6%	x
C/C(=N\NC(=O)CSc1nc2ccccc2o1)c1cccc(O)c1	9.5%	-12.7%	1.7%	0.6%	0.7%	x
Cc1ccc(NC(=O)Cn2cc(S(=O)(=O)N3CCC(C)CC3)c3ccccc3c2=O)c(Br)c1	x	-2.2%	x	x	x	-4.7%
O=C(c1ccc(Cl)cc1)N1CCN(C(=O)c2ccco2)CC1	9.5%	-6.0%	-4.9%	-2.9%	1.7%	-6.2%
SMILES	ELG1 DNA repair	FLuc modulator	NPC1 prom act	Rab9 prom act	ELG1 genotox	SMN2 splice up
CCOC(=O)c1ccc(NC(=O)c2cn(-c3ccccc3)nc2-c2ccncc2)cc1	18.4µM*	0.1%	-0.2%	-1.0%	-8.3%	4.7%
CCc1ccc(CN(Cc2ccco2)C(=O)COc2ccc(Cl)cc2C)cc1	x	-18.1%	x	x	x	-19.5%
O=C(Nc1ccc(Br)cc1)c1ccc(F)c(S(=O)(=O)N2CCc3ccccc32)c1	x	-8.7%	x	x	x	x
O=C(Nc1cc(Cl)ccc1N1CCOCC1)c1ccco1	-2.1%	1.6%	-1.7%	-0.4%	0.6%	x
O=C1C(c2ccc(F)cc2)N(CCc2ccccc2)C(=O)CN1C1CCCCCC1 (centres undefined)	x	-6.7%	x	x	x	x
O=C(NCC1CCCO1)C(c1cccnc1)N(C(=O)Cc1cccs1)c1ccccc1 (centres undefined)	u	10.7µM*	u	u	10.1%	-4.7%
Cc1ccccc1Cn1nc(C)c(NC(=O)c2sc3ccccc3c2Cl)c1C	25.9µM*	-3.4%	-3.6%	3.8%	-21.7%	-50.4%
COc1ccccc1-c1nc2s/c(=C\c3cccs3)c(=O)n2n1	u	u	1.3%	3.3%	-2.8%	25.6%
COc1ccc(NC(=O)Cn2c(=O)n(Cc3ccc4c(c3)OCO4)c(=O)c3ccc(C(=O)NC4CCCCC4)cc32)cc1	x	0.9%	x	x	x	10.1%
CN(Cc1ccccc1)c1ncnc2c1cnn2-c1ccccc1	u	6.01µM*	2.51µM*	2.82µM*	18.4µM*	5.62µM*
CC(C)OC(=O)c1cc2c(ccn2-c2ccc(F)cc2)n1CC(=O)N1CCN(C(=O)c2ccco2)CC1	8.2µM*	-1.3%	-1.1%	-5.5%	-11.3%	x
Cc1cccc(OCc2cc(=O)n3c(-c4ccccc4)csc3n2)c1C	x	-1.8%	x	x	x	2.0%
CN(CC(=O)Nc1ccc(F)cc1F)S(=O)(=O)c1cccc2nsnc12	x	-2.7%	x	x	x	-12.1%
COc1ccc(-n2cc(CN3CCCC3)c(-c3cccc(F)c3)n2)cc1	6.6%	u	-3.2%	-6.0%	-1.4%	x
Cc1cc(/C=C(/C#N)c2cccc(F)c2)c(C)n1-c1cccnc1	u	8.49µM*	u	u	5.17µM*	11.2µM*
CC1CCc2sc(C(=O)NCC(C)(C)N3CCOCC3)cc2C1 (centres undefined)	14.4%	-7.9%	-2.7%	1.3%	-0.4%	x
CCOC(=O)N1CCN(Cc2nc(N)nc(Nc3ccc(OC)cc3)n2)CC1	-10.6%	1.4%	2.0%	1.9%	-4.7%	u
O=C(CCOc1ccccc1)N(Cc1cccnc1)c1nc2c(F)cc(F)cc2s1	x	4.5%	x	x	x	x
CCN(C(=O)COC(=O)c1cc(-c2ccc3cc(OC)ccc3c2)nc2ccccc12)C1CCS(=O)(=O)C1 (centres undefined)	u	0.849µM*	0.891µM*	0.355µM*	12.3%	u
O=C(Nc1ccc(C(=O)N2CCCC2)cc1)c1ccc2c(c1)OCO2	u	15.1µM*	u	u	u	16.4%

Source: PubChem (National Center for Advancing Translational Sciences (NCATS))
